# Data published in the supplement of paper PMC6555819.
# Assays:
# Assay in all cases: PBM binding z-score (relative to random genomic background probes); higher = stronger binding; sequences stand for … in GC…GCGATTGACAGCGTAGAATGAAGG
# [1] = test system: FXR:RXRa (NR concentration 270 nM, RXRa partner concentration 90 nM)
# Method in brief: (§1)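 Ligand-free nuclear receptor dimers were bound for 1 h to custom Agilent 4×180K protein-binding microarrays. Detection used antibodies against each partner (one per run). Binding z-scores rest on regression-normalized fluorescence, with random background probes as the reference.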
# [2] = test system: LXRa:RXRa (NR concentration 270 nM, RXRa partner concentration 90 nM)
# Method in brief: as §1
# [3] = test system: LXRa homodimer (NR concentration 270 nM)
# Method in brief: as §1
# [4] = test system: LXRb:RXRa (NR concentration 270 nM, RXRa partner concentration 90 nM)
# Method in brief: as §1
# [5] = test system: LXRb homodimer (NR concentration 270 nM)
# Method in brief: as §1
# [6] = test system: PPARg:RXRa (NR concentration 180 nM, RXRa partner concentration 90 nM)
# Method in brief: as §1
# [7] = test system: PPARg:RXRa 270nM:90nM, anti-RXR (NR concentration 270 nM, RXRa partner concentration 90 nM)
# Method in brief: as §1
# [8] = test system: PPARg:RXRa 30nM:10nM, anti-RXR (NR concentration 30 nM, RXRa partner concentration 10 nM)
# Method in brief: as §1
# [9] = test system: PPARg:RXRa 90nM:30nM, anti-RXR (NR concentration 90 nM, RXRa partner concentration 30 nM)
# Method in brief: as §1
# [10] = test system: PPARg:RXRa DBDmut IVT, anti-RXR (DBD mutation: RXRa K156A/R161A, NR concentration 270 nM, RXRa partner concentration 90 nM)
# Method in brief: as §1
# [11] = test system: PPARg:RXRa IVT, anti-PPARg (NR concentration 270 nM, RXRa partner concentration 90 nM)
# Method in brief: as §1
# [12] = test system: PPARg DBDmut:RXRa IVT, anti-PPARg (DBD mutation: PPARg1 K132A/R137A, NR concentration 270 nM, RXRa partner concentration 90 nM)
# Method in brief: as §1
# [13] = test system: PPARg DBDmut IVT, anti-PPARg (DBD mutation: PPARg1 K132A/R137A, NR concentration 270 nM)
# Method in brief: as §1
# [14] = test system: PPARg homodimer (NR concentration 180 nM)
# Method in brief: as §1
# [15] = test system: PXR:RXRa (NR concentration 270 nM, RXRa partner concentration 90 nM)
# Method in brief: as §1
# [16] = test system: PXR homodimer (NR concentration 270 nM)
# Method in brief: as §1
# [17] = test system: RARa:RXR (NR concentration 270 nM, RXRa partner concentration 90 nM)
# Method in brief: as §1
# [18] = test system: RARa homodimer (NR concentration 270 nM)
# Method in brief: as §1
# [19] = test system: RARb:RXRa (NR concentration 270 nM, RXRa partner concentration 90 nM)
# Method in brief: as §1
Sequence,PBM binding z-score [1],PBM binding z-score [2],PBM binding z-score [3],PBM binding z-score [4],PBM binding z-score [5],PBM binding z-score [6],PBM binding z-score [7],PBM binding z-score [8],PBM binding z-score [9],PBM binding z-score [10],PBM binding z-score [11],PBM binding z-score [12],PBM binding z-score [13],PBM binding z-score [14],PBM binding z-score [15],PBM binding z-score [16],PBM binding z-score [17],PBM binding z-score [18],PBM binding z-score [19]
CGTCCAAGGTCCATGCTAGGTCAGTGAAAGCATT,0.162,3.49,0.25,0.906,-0.855,-0.453,-0.317,-0.678,-0.366,0.0985,0.351,-0.956,-1,0.21,0.422,-0.0884,1.35,-0.265,1.7
TCTCGGAGGACACGAAAGGTCTGAGCTCGACATC,0.119,-0.119,-0.569,-0.279,-0.889,0.108,1.01,1.92,1.49,1.62,-0.101,-0.378,-0.264,0.204,-0.0379,-0.678,0.227,-0.321,1.7
CAAACTAGGTCACCGGAAGGTCATAGTCCGCATG,6.02,5.59,4.48,4.88,0.927,9.71,7.81,6.11,7.67,8.59,9.21,4.3,3.06,4.74,5.48,1.67,6.36,1.54,5.66
CTCGAAAGGTGGTGCTCAGGTGAGTATACCAAAC,-0.352,-0.533,-0.489,-0.329,-0.573,-0.375,-0.0981,-0.462,-0.126,-0.605,0.359,-0.543,-0.314,0.0565,-0.599,-0.22,0.343,-0.47,0.237
GATTACGGGTCAAAGGTTATAGCATGAATAGAAT,7.94,6.17,1.25,6.01,0.564,11.8,9.6,10.5,11.3,5.21,6.61,1.49,3.11,2.97,6.03,0.645,8.43,1.34,4.69
CCTGCTCGGTCAATGGTCAGCTAAAGCAGCTCGC,0.351,0.448,-0.0838,-0.541,-0.234,-0.00581,1.43,-0.317,0.846,0.753,0.0131,-1.19,-1.21,-0.242,-0.189,-0.933,0.252,-0.686,2.28
CCGACTTGGGCAAAGGTTACCATACTCAGTACGA,0.847,1.32,0.214,1.68,-0.6,6.45,6.29,5.67,7.54,0.755,2.56,-0.26,-0.659,0.915,1.45,0.0117,2.35,-0.0307,1.92
CCTGCTAGGTCATGGTCAGGTAATCTACAGTATG,3.64,2.62,0.355,1.7,-0.354,2.37,2.82,0.671,1.75,4.45,3.79,0.801,0.0323,1.72,1.78,-0.0214,2.55,0.209,4.04
CCTACTGGGCCATTGAGAGGTCATTGATCATATG,1.94,3.79,6.21,3.34,0.0421,1.83,2.82,0.314,1.68,4.21,3.95,-0.492,0.0836,2.14,4.37,2.03,4.26,0.245,2.82
CAAACTAGGTCACGAAAGGTCAAAGTGGAATGAC,7.59,8.25,7.92,7.19,2.79,10.6,8.11,7.1,8.54,8.3,9.14,4.86,3.3,6.09,7.22,2.33,7.85,4.81,5.72
AGAATGAGGTTACACGTAGATCAGGGAAGAAAGT,2.62,1.97,-0.126,1.74,-0.022,2.84,2.76,0.95,1.91,4.19,3.53,1.09,0.468,1.27,1.36,-0.00272,1.84,0.499,2.07
TAGCCTAGGTCATTCAGGGGCTAGTATAGAAAGC,4.83,3.69,0.257,2.77,0.83,2.12,2.22,0.575,1.45,1.49,2.56,-0.0413,0.573,1.3,2.36,-0.268,2.79,-0.106,3.76
CGAACTATGTCAAGGACAGTGAATCTCCGCACGC,0.0723,-0.232,-0.234,-0.456,-0.269,0.856,0.74,-0.213,0.259,3.57,2.11,-0.346,0.361,0.224,-0.112,0.37,0.29,0.0991,0.88
AGTCAAAGTTCAGGACGAGGTAATGTAAAGCACG,4.1,3.43,1.28,1.77,0.372,4.31,4.68,2.03,4.01,-0.319,1.45,-0.174,0.146,1.53,3.18,1.4,2.5,0.661,4.23
CCTACTGGGGCAAAGGTCATTGATTCCAATGCTC,4.69,5.21,2.93,4.78,0.406,12,10,9.73,11.1,6.11,7.2,0.312,-0.624,2.42,5.6,0.979,6.37,0.341,4.66
